The values below come from PubChem BioAssay (NCI).

The nature of assay [1]: NCI Yeast Anticancer Drug Screen. Data for the rad50 strain (AID 155).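 Note: 0% = growth of vehicle-only cultures of the same strain.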 To be noted: S. cerevisiae rad50 strain growth inhibition; at 50.0 µM; hits give high values. The essentials: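 Inhibition values express reduced yeast growth in compound-treated cultures relative to vehicle-treated controls.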
The nature of assay [2]: NCI Yeast Anticancer Drug Screen. Data for the mec2-1 strain (AID 157). To be noted: S. cerevisiae mec2-1 strain, at 50.0 µM, hits give high values. The essentials:
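Cells of the genetically defined mec2-1 yeast strain are incubated with test compound. Inhibition of growth is calculated against vehicle-treated controls.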

The nature of assay [3]: NCI Yeast Anticancer Drug Screen. Data for the sgs1 mgt1 strain (AID 161).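 Note: 0% = growth of cultures given vehicle only.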 To be noted: S. cerevisiae sgs1 mgt1 strain, at 50.0 µM, hits give high values. An outline of the steps:
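Inhibition of yeast growth, normalised to vehicle-treated controls, is reported for a strain bearing genetic alterations in DNA damage repair.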

Assay [4] can be described thus: NCI Yeast Anticancer Drug Screen. Data for the cln2 rad14 strain (AID 165).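 Note: 0% = growth equal to vehicle treated cultures.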 To be noted: S. cerevisiae cln2 rad14 strain, at 50.0 µM, hits give high values. An outline of the steps:
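The screen exposed genetically defined yeast (cln2 rad14) to test compounds and scored growth inhibition relative to vehicle-treated controls.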

Assay [5] can be described thus: NCI Yeast Anticancer Drug Screen. Data for the bub3 strain (AID 167). As to conditions: S. cerevisiae bub3 mutant strain, at 50.0 µM, hits give high values. An outline of the steps:
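Steps: expose the mutant yeast strain to compound; grow alongside vehicle-treated cultures; measure growth; express inhibition against the vehicle cultures.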

A short description of assay [6]: NCI Yeast Anticancer Drug Screen. Data for the mlh1 rad18 strain (AID 175). To be noted: S. cerevisiae mlh1 rad18 strain growth inhibition; at 50.0 µM; hits give high values. An outline of the steps: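 Compound-treated yeast growth, normalised to vehicle controls. Strain bears defined DNA repair mutations.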

The panel holds about 79,000 compounds, 15% with a hit somewhere; the sample as a whole holds those more often. A number with no mark means an inactive call. The source made the active and inactive calls. Cut-off read from the data, not from the text of the source: active = growth inhibition above about 70%; inactive = the rest.

In the case of `Cc1ccc([N+](=O)[O-])cc1NC(=O)C(=O)C(C(=O)c1ccccc1F)C1OC(=O)c2ccccc21` (centres undefined), the growth inhibition is -3.1% in assay [1]; 5.7% in assay [2]; -14.4% in assay [3]; 13.1% in assay [4]; -1.1% in assay [5]; -1.9% in assay [6].
As to `CC1CCC2C(C)C3C(CC4C5CC=C6CC(O)CCC6(C)C5CCC43COC(=O)c3ccccc3)N2C1` (centres undefined), the growth inhibition was 44.4% in assay [1]; 16.8% in assay [2]; 55.8% in assay [3]; 21.4% in assay [4]; 5.95% in assay [5]; 42.6% in assay [6].
For the molecule `CSCC[C@H](NC(C)=O)B1OCCO1`, the growth inhibition in assay [1] was 9.85%; in assay [2], 21.4%; in assay [3], 2.95%; in assay [4] it was 6.05%; in assay [5] it was -4.6%; in assay [6], 19.5%.
On to `Oc1ccc(CCC2CCNCC2)cc1`, for which the growth inhibition in assay [1] was 7.75%; in assay [2], 23.4%; in assay [3], 7.7%; in assay [4], -27.2%; in assay [5] it was -11.1%; in assay [6], -30.1%.
As for `CC(NNC(=S)N1CC2CCC(CC2)C1)c1cccc[n+]1[O-]` (centres undefined), the growth inhibition in assay [1] was 93.1% (active); in assay [2], 37.4%; in assay [3], 92.5% (active); in assay [4], 84.7% (active); in assay [5], 48.8%; in assay [6] it was 59.6%.
On to `CSCCC(N)C(=O)NCCNc1ccc(NCCNC(=O)C(N)CCSC)c2c1C(=O)c1ccccc1C2=O` (centres undefined), for which the growth inhibition in assay [1] was -8.05%; in assay [2] it was -0.9%; in assay [3], -29%; in assay [4], -0.5%; in assay [5], -30.4%; in assay [6], -44.4%.
`CCOC(=O)c1ccc(NC(=O)c2cccc(Cl)c2)cc1`: the growth inhibition is 0.1% in assay [1]; -6.85% in assay [2]; -4.25% in assay [3]; -5.45% in assay [4]; 9.5% in assay [5]; 1.25% in assay [6].
For `O=C(O)C(Br)C1(Br)c2ccccc2-c2ccccc21` (centres undefined), the growth inhibition is 99.3% (active) in assay [1]; 99.7% (active) in assay [2]; 99.7% (active) in assay [3]; 95.4% (active) in assay [4]; 97.3% (active) in assay [5]; 99.6% (active) in assay [6].
As for `CC(=O)OC(COC(c1ccccc1)(c1ccccc1)c1ccccc1)C(OC(C)=O)C(COC(c1ccccc1)(c1ccccc1)c1ccccc1)OC(C)=O` (centres undefined), the growth inhibition in assay [1] was -25.9%; in assay [2] it was -8.4%; in assay [3], -22.5%; in assay [4], -18.8%; in assay [5], -6.6%; in assay [6], -15.1%.
For `CN1C(=O)c2cnc3ccccc3c2C1(O)c1ccccc1` (centres undefined), the growth inhibition in assay [1] was -1.75%; in assay [2], 1.35%; in assay [3], 2.4%; in assay [4], 5.25%; in assay [5], 0%; in assay [6] it was 3.9%.
In the case of `CC(=O)OCC1OC(n2c(Br)nc3c(N)ncnc32)C(O)C1O` (centres undefined), the growth inhibition in assay [1] is -3.35%; in assay [2] it was -4.5%; in assay [3] it was -16.4%; in assay [4], -12.2%; in assay [5], -0.7%; in assay [6], -29.4%.
Turning to `S=C(NCc1ccccc1)Nc1ncn[nH]1`, the growth inhibition was 5.1% in assay [1]; 0.25% in assay [2]; -5.8% in assay [3]; -22.9% in assay [4]; 3.55% in assay [5]; 3.8% in assay [6].
As for `CN=C1NC(C)(C)C2CCC(C)(CC2)S1`, the growth inhibition is 8.35% in assay [1]; 14.9% in assay [2]; -4.3% in assay [3]; -71.3% in assay [4]; 2.85% in assay [5]; 14.7% in assay [6].
Regarding `O=C(O)CSc1n[nH]c(-c2ccco2)n1`, the growth inhibition in assay [1] was -4.05%; in assay [2], 4.25%; in assay [3] it was 3%; in assay [4], 14.1%; in assay [5], 11.1%; in assay [6], 7.7%.
Take `NC(=S)N/N=C(\CCC(=O)Nc1ccccc1[N+](=O)[O-])CC(=O)c1ccco1`: the growth inhibition is -1.55% in assay [1]; -1.95% in assay [2]; -19.9% in assay [3]; 27.4% in assay [4]; -19.8% in assay [5]; 6.3% in assay [6].
Consider `O=C1NC(=S)S/C1=C\c1c(Cl)cccc1Cl`, for which the growth inhibition in assay [1] is 56.9%; in assay [2], 19%; in assay [3], 61.1%; in assay [4] it was 16.9%; in assay [5] it was 27.9%; in assay [6], 60.4%.
For the molecule `OCCN(Cc1ccccc1)C(c1ccccc1)C(O)c1ccccc1` (centres undefined), the growth inhibition in assay [1] is -2.8%; in assay [2], 7.65%; in assay [3] it was 24.2%; in assay [4], 29.2%; in assay [5], 1.7%; in assay [6], 1.3%.
`CC(=O)NC(CCCN)C(=O)NCc1ccccc1` (centres undefined): the growth inhibition in assay [1] is 3.45%; in assay [2], -19.2%; in assay [3], -20.3%; in assay [4], 17.5%; in assay [5], -3.45%; in assay [6] it was -22.6%.
Regarding `CC1=C2CCCCC2(C)C=C(C(=O)O)C1=O` (centres undefined), the growth inhibition in assay [1] was 22.2%; in assay [2], 50.5%; in assay [3] it was 18.8%; in assay [4] it was 34.6%; in assay [5], 12.2%; in assay [6] it was 23.4%.
As for `O=c1c(-c2ccccc2)c2oc(c1-c1ccccc1)CS(=O)(=O)CCC2`, the growth inhibition was 21.9% in assay [1]; 20.2% in assay [2]; 16% in assay [3]; 12.3% in assay [4]; 8.15% in assay [5]; -2.35% in assay [6].
Turning to `O=C1CN(CCCCl)CC(=O)N2Cc3ccccc3CN12`, the growth inhibition in assay [1] was -9.05%; in assay [2], 5.3%; in assay [3], -15.7%; in assay [4], -10.1%; in assay [5] it was -3.7%; in assay [6], -20.1%.
For the molecule `CCOP(=O)(OCC)C([O][Sb]([O]CC(C)Cl)[O]CC(C)Cl)c1ccc(OC)cc1` (centres undefined), the growth inhibition in assay [1] was -41.9%; in assay [2], -4.85%; in assay [3] it was -10.9%; in assay [4], -2.45%; in assay [5], 2.05%; in assay [6] it was -18.6%.
With `CCNc1nc2ccccc2nc1NCC`, the growth inhibition is -18.1% in assay [1]; -5.6% in assay [2]; 1.45% in assay [3]; 16.1% in assay [4]; -13.3% in assay [5]; 3.15% in assay [6].
Regarding `O=C(NCc1ccc(Cl)c(Cl)c1)Nc1ccccc1Cl`, the growth inhibition in assay [1] is 10.6%; in assay [2], 24.4%; in assay [3], 23.3%; in assay [4], -2.7%; in assay [5], 24.8%; in assay [6] it was 17.9%.
Consider `Cc1cc(Cl)ccc1OCC(=O)OCC(C)(C)[N+](=O)[O-]`, for which the growth inhibition is 6.05% in assay [1]; 19.1% in assay [2]; 20.4% in assay [3]; -80.2% in assay [4]; 36.6% in assay [5]; 33.7% in assay [6].
Turning to `CCC([NH-])(CC)C[NH-].[Cl][Pt+2][Cl]`, the growth inhibition in assay [1] was 2.3%; in assay [2], 13.4%; in assay [3], -31.4%; in assay [4], -1.45%; in assay [5], -14.1%; in assay [6], -44.6%.
Consider `Cc1cc2c(cc1C)-c1c(N)nc(N)nc1CC2`, for which the growth inhibition in assay [1] was 2.2%; in assay [2], 9.95%; in assay [3] it was -8.6%; in assay [4], -29.2%; in assay [5] it was -15%; in assay [6], 12.7%.
Consider `CCCC(=O)SCC[N+](C)(C)C`, for which the growth inhibition is -10.2% in assay [1]; -48.3% in assay [2]; 15.4% in assay [3]; 21.6% in assay [4]; -13.3% in assay [5]; 4.5% in assay [6].
As for `Nc1nc(N)c2c(n1)Nc1ccc(Cl)nc1S2`, the growth inhibition is 94.2% (active) in assay [1]; 69.3% in assay [2]; 89.1% (active) in assay [3]; 52.2% in assay [4]; 81.1% (active) in assay [5]; 93.8% (active) in assay [6].
Consider `CC(=O)NC(C(=O)Nc1ccccc1)=C(C)C`, for which the growth inhibition in assay [1] is -7.45%; in assay [2] it was -7.9%; in assay [3], -11.8%; in assay [4] it was -11.5%; in assay [5] it was 5.25%; in assay [6] it was 0.8%.
As for `CC1CC(=O)C2CC(Cl)CCC2(C)C1C` (centres undefined), the growth inhibition in assay [1] is -18.1%; in assay [2] it was -22.6%; in assay [3], -4.6%; in assay [4] it was -45.4%; in assay [5], -27.4%; in assay [6], -6.05%.
On to `CC(C)=CCC(C)c1ccccn1` (centres undefined), for which the growth inhibition in assay [1] is -2.45%; in assay [2], 5.5%; in assay [3], 10.3%; in assay [4] it was -12.8%; in assay [5], 10.9%; in assay [6], -4.2%.
For the molecule `O=S1OCC#CCOS(=O)OCC#CCO1` (centres undefined), the growth inhibition in assay [1] is -7.1%; in assay [2], -23.8%; in assay [3], -7.5%; in assay [4], -6.2%; in assay [5] it was -3.7%; in assay [6], 7.7%.
For the molecule `CCCCCCCC/C=C\CCCCCCCC(=O)NCCN1CCCCC1`, the growth inhibition in assay [1] was 99% (active); in assay [2], 99.5% (active); in assay [3], 99.6% (active); in assay [4], 97.8% (active); in assay [5], 99% (active); in assay [6], 99.2% (active).
Take `O=C(N/N=C/c1ccc(Cl)cc1)C(c1ccccc1)N1CCCCC1` (centres undefined): the growth inhibition is 4.7% in assay [1]; -2.65% in assay [2]; -0.2% in assay [3]; 4.6% in assay [4]; 8.55% in assay [5]; 13.7% in assay [6].
In the case of `Cc1ccc2c(c1)SCc1c-2[nH]c2ccccc12`, the growth inhibition in assay [1] was 93.2% (active); in assay [2], 95.3% (active); in assay [3], 95.3% (active); in assay [4], 88.9% (active); in assay [5], 91.8% (active); in assay [6], 92.8% (active).
Turning to `CSc1nc(SC)c(Nc2cccc(C)c2)c(SC)n1`, the growth inhibition in assay [1] is -8.65%; in assay [2], 7.7%; in assay [3] it was 4.2%; in assay [4] it was -38%; in assay [5] it was 21.8%; in assay [6] it was -0.3%.
With `CN1CCN(P(=O)(c2ccccc2)N2CCN(C)CC2)CC1`, the growth inhibition was 32.3% in assay [1]; 7.85% in assay [2]; 29.6% in assay [3]; 20.1% in assay [4]; -1.1% in assay [5]; 30.7% in assay [6].
Turning to `Nc1cc(F)ccc1CC(=O)O`, the growth inhibition in assay [1] is 11.4%; in assay [2], 23.1%; in assay [3], 15.3%; in assay [4] it was -4.8%; in assay [5], 11.7%; in assay [6], 4.6%.
